# Assay outcomes from PubChem.
# HIV RNase H inh-1 = HIV-1 RT RNase H inhibitors, primary screen, biochemical, fluorescence; Gag-Pol polyprotein (Human immunodeficiency virus type 1 group M subtype B (isolate …; RT-RNase H RNA/DNA duplex cleavage; inhibition, % at 10 µM; 1.9% of 65,000 active; in the data active = inhibition above about 50%
# HIV RNase H inh-2 = HIV-1 RT RNase H inhibitors, retest, confirmation, biochemical; shares compounds with HIV RNase H inh-1; Recombinant RT RNase H, fluorescent RNA/DNA duplex cleavage; inhibition, % at 10 µM; 39% of 1,000 active; AID 651, 2007; in the data active = inhibition above about 48%; inconclusive = no clear call, values can overlap the other calls
# * marks the source's active call; other numbers are inactive results; ? = inconclusive. Shown is part of a subset that was picked to be rich in hits.
SMILES,HIV RNase H inh-1,others
COCCn1c(SCCN2CCOCC2)nc2c1c(=O)[nH]c(=O)n2C,88*,HIV RNase H inh-2=60*
CNS(=O)(=O)c1cc(OC)ccc1OC,0,
CCOC(=O)c1c(-c2cccs2)csc1NC(=O)c1ccco1,28,
COC(=O)c1ccc(-n2nnnc2SCc2nn[nH]n2)cc1,-6,
Cc1cc2cc3c(cc2nc1SCC(=O)N1CCN(C(=O)c2ccco2)CC1)OCO3,-1,
C#Cc1ccc(C(=O)Nc2cc(C(N)=O)ccc2N2CCOCC2)cc1,7,
COc1ccccc1CC(=O)N1CCN(c2cccc(C(F)(F)F)c2)CC1,-8,
O=C(Nc1ccccc1)c1ccc(S(=O)(=O)N2CCCC2)cc1,2,
CC(C)Cc1cc(C(=O)Nc2sc3c(c2C#N)CCCC3)no1,65*,HIV RNase H inh-2=68*
Cc1nn(-c2ccccc2)c2sc(-c3n[nH]c(=S)o3)cc12,-16,
COC(=O)C1=C(CSCc2ccco2)NC(=O)NC1c1cc(C)ccc1C (configuration not stated),-14,
CC(=O)Nc1ccc(C(=O)CSc2nnc3scc(-c4ccccc4)n23)cc1,5,
Cc1cc(C(=O)Nc2sc3c(c2C#N)CCC(C)C3)no1 (configuration not stated),2,
COc1ccc(N2CSC3=C(C#N)C(c4cc(OC)ccc4OC)CC(=O)N3C2)c(OC)c1 (configuration not stated),86*,HIV RNase H inh-2=67*
CCN(CC)S(=O)(=O)c1ccc(-c2nnc(SCC(=O)N3CCOCC3)o2)cc1,-7,
C/C=C/Cn1c(SCc2ccccc2)nc2c1c(=O)[nH]c(=O)n2C,50*,HIV RNase H inh-2=2
O=C(O)CC(c1ccc(Cl)cc1)N1C(=O)CCC1=O (configuration not stated),-7,
CCOc1ccc(CCNS(=O)(=O)c2cccc3nsnc23)cc1OCC,-9,
Nc1c(C(=O)NCC2CCCO2)sc(=S)n1-c1ccccc1 (configuration not stated),84*,HIV RNase H inh-2=?
Cc1ccc(-c2cnc(N)n2C)cc1C,-7,
O=C(CSc1ncn[nH]1)NCCCc1ccccc1,-9,
CNc1nc(NC)nc(-n2c(C(F)(F)F)nc3ccccc32)n1,-26,
Cc1n[nH]c(C)c1Cc1ccc(C(=O)O)cc1,-3,
Cc1ccc(CSc2nc3c(c(=O)[nH]c(=O)n3C)n2CCC(C)C)cc1,6,
CCOC(=O)CSc1nc(-c2cccs2)nc2c1c(=O)n(C)c(=O)n2C,-5,
SMILES,HIV RNase H inh-1,others
c1ccc(Cn2c(-c3ccco3)nc3nc4ccccc4nc32)cc1,0,
CCOC(=O)N1CCC(NC(=O)Cn2ncn3c(cc4sc(CC)cc43)c2=O)CC1,-2,
CCCC1COC(Cn2cncn2)(c2ccc(C)cc2)O1 (configuration not stated),-11,
CCc1cc(C(=O)COc2ccccc2F)c(O)cc1O,-22,
CCOc1ccc(N2C(=O)CCC2=O)cc1,-1,
COc1ccc(CC(C(=O)Nc2cccc(F)c2)c2nn[nH]n2)c(OC)c1 (configuration not stated),5,
COC(=O)C1=C(C)NC(C)=C(C(=O)OC)C1c1cn(-c2ccccc2)nc1-c1ccco1,-1,
CCN(CC(=O)NC)S(=O)(=O)c1ccc(Br)cc1,-2,
CC(=O)C(C(C)=O)c1c(Cl)c(O)c(O)c2c(C(=O)c3ccccc3)coc12,100*,HIV RNase H inh-2=64*
CN1CCc2c(sc3c2C(=O)NC(c2ccccn2)N3)C1 (configuration not stated),50,
O=C1C2C3C=CC(CO)(O3)C2C(=O)N1c1ccccc1-c1ccccc1 (configuration not stated),61*,HIV RNase H inh-2=-5
Cc1cc(C(=O)Nc2sc3c(c2C#N)CCC3)no1,22,
Cc1ccc(-n2sc3ccccc3c2=O)cc1S(=O)(=O)N1CCCCC1,96*,HIV RNase H inh-2=48*
CN1CCN(c2ccccc2NC(=O)c2cccc(OCc3ccccc3)c2)CC1,-9,
COCCSc1ccccc1C(=O)Nc1nnc(COC)s1,21,
CC(=O)c1sc(NC(=O)C2(F)C(F)(F)C(F)(F)C(F)(F)C(F)(F)C2(F)F)nc1C,3,
COC(=O)c1ccc(CSc2nc3c(cnn3-c3ccc(F)cc3)c(=O)[nH]2)o1,7,
O=c1ccc2cc3c([nH]c4ccc(Br)cc43)oc-2c1O,88*,HIV RNase H inh-2=58*
COc1ccccc1N1CCN(C(c2cc3ccc(C)cc3[nH]c2=O)c2nnnn2C2CCCC2)CC1 (configuration not stated),15,
Cc1ccc(NCCNc2ccc(C)cc2)cc1,-4,
Cc1nc(CC(=O)N2CCN(c3cccc(C)c3C)CC2)cs1,0,
O=C(c1nc(-c2ccccc2)n(-c2ccccc2)n1)N1CCN(S(=O)(=O)c2ccccc2)CC1,-13,
O=c1[nH]c(=O)n(CCC2=CCCCC2)c(O)c1C=NCCN1CCNCC1,14,
N#Cc1sc2nc(-c3ccccc3)cc(-c3ccco3)c2c1N,95*,HIV RNase H inh-2=-5
Nc1nnc(CCC2CCCCC2)s1,-21,
SMILES,HIV RNase H inh-1,others
COc1ccc(N2CCN(Cc3cc(=O)oc4cc5c(cc34)CCCC5)CC2)cc1,81*,HIV RNase H inh-2=63*
O=c1c2ccccc2nnn1CSc1nc2cc(Cl)ccc2c(=O)n1Cc1ccco1,4,
Cc1ccc(NC(=O)Cn2c(=O)n(CCCCC(=O)NCc3ccco3)c(=O)c3ccccc32)cc1,-13,
CCCSc1nc(C)c(-c2csc(C(C#N)=C3CCCC3)n2)cc1C#N,58*,HIV RNase H inh-2=4
COc1ccc(CCCNC(=O)CC#N)cc1OC,-1,
COc1cc(C2c3c(oc4ccc(Cl)cc4c3=O)C(=O)N2Cc2ccco2)cc(OC)c1OC (configuration not stated),29,
CC(C)Sc1nc2sc3c(c2c2nnc(SCC(=O)NCc4ccco4)n12)CCCC3,86*,HIV RNase H inh-2=67*
CCCCc1c(O)nc(SCC(=O)N2CCOCC2)[nH]c1=O,-17,
COc1ccc(OC)c(NC(=O)CSc2nc(C)cs2)c1,-67,
C/C(N)=C(/C#N)C(=O)CSc1nnc(Nc2cccc(C)c2C)s1,0,
CCOC(=O)C1CCCn2c1nc1sc3c(c1c2=O)CCCC3 (configuration not stated),-4,
N#CC1=C(N)C(C#N)(C#N)[C@H](c2ccncc2)[C@H]2CN(C(=O)OCc3ccccc3)CC=C12,15,
CCOc1ccc(Nc2nc(Cc3nnc(SCC(=O)NCc4ccco4)n3CC)cs2)cc1,28,
CCc1nc(SCc2ccc(C(=O)OC)o2)c2c(=O)n(C)c(=O)n(C)c2n1,-8,
O=S(NCc1ccco1)C12CC3CC(CC(C3)C1)C2 (configuration not stated),37,
